From PubChem
Only some compounds are listed: those with a hit (about 1.8% of all), similar ones and a draw of the others.
PI5P4K alpha inh = qHTS for Inhibitors of phosphatidylinositol 5-phosphate 4-kinase (PI5P4K); AID 652105, 2013; hit rate 1.2% among 330,000; Phosphatidylinositol 5-phosphate 4-kinase type-2 alpha (Homo sapiens), P48426; max response, %; PI5P4Kalpha enzyme, ADP-Glo luminescence, 60 min; stronger effect = lower value; active means max response of -50% or lower; inconclusive means between -30% and -50%; inactive means -30% or higher; further: value at the top dose of about 77 µM
Target sequence (P48426 whole entry, looked up): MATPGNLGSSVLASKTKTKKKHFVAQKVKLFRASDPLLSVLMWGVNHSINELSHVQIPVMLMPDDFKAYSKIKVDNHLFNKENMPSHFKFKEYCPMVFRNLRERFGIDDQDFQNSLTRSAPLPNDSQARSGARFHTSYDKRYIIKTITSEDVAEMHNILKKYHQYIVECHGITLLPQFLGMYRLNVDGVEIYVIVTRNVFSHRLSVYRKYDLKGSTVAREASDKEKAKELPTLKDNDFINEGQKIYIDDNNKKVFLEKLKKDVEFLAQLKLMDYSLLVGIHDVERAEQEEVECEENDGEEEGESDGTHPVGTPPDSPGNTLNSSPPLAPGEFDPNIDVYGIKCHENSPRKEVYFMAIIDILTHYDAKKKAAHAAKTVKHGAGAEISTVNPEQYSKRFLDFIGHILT
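PI5P4Kalpha ADP-Glo assay; 5 microM ATP final; 60 min RT reaction; HEPES pH 7.4/EGTA/CHAPS, 5% DMSO; controls lacking substrate or enzyme; luminescent end-point.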
Six1-Eya2 blk = qHTS Assay for Inhibitors of the Six1/Eya2 Interaction; Homeobox protein SIX1 (Homo sapiens) + Protein phosphatase EYA2 (Homo sapiens), …; AlphaScreen GST-Six1/His-Eya2 binding, biochemical; stronger effect = lower value; activity change, % (test concentration not listed); hit rate 0.56% among 360,000; AID 651725, 2012
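GST-Six1 + His-Eya2 (5X stock: 250/500 nM); Tris pH 8.0, 300 mM NaCl, 0.05% BSA, 0.02% Tween 20; GSH donor/Ni acceptor beads; 1 h 37 °C dark; AlphaScreen readout.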
CtBP-E1A blk = qHTS Assay for Inhibitors of the CtBP/E1A Interaction. AID 651724, 2012. AlphaScreen GST-E1A/His-CtBP binding, 1536-well; stronger effect = lower value. activity change, % (test concentration not listed). hit rate 0.49% among 340,000. CtBP / adenovirus E1A interaction (AlphaScreen)
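GST-E1A and His-tagged CtBP (125 nM each as 5X stock) were preincubated with pin-transferred compound for 2 h at 37 °C in the dark, then glutathione donor and nickel acceptor beads were added for 1 h before AlphaScreen reading.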
pAkt inh = HTS Assay for Inhibitors of Akt Phophorylation: Primary Screen | Neuro2A IGF-stimulated pAkt S473 HTRF, 20 min; stronger effect = lower value | activity change, % for hits at 50 µM | hit rate 0.32% among 360,000; in the data active means activity change below about -80%; inconclusive means mostly about -51% to -80%
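Neuro2A cells (4,500/well, DMEM with 0.5% FBS) were treated with compound at a single 50 µM final concentration, stimulated with 6 nM IGF for 20 min at 37 °C, and lysed. Phospho-Akt Ser473 was read by HTRF as 665/615 ratio ×10^4.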
PI4K2A inh = qHTS for small molecular inhibitors of PI4K2A; Phosphatidylinositol 4-kinase type 2-alpha (Homo sapiens), Q9BTU6; purified PI4K2A, ADP-Glo luminescence, 1 h; stronger effect = lower value; activity change, negative = inhibition, % at 76.9 µM; hit rate 0.13% among 420,000; AID 1346378, 2018; in the data active means activity change below about -50%; inconclusive means mostly about -30% to -49%
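In this quantitative HTS, ADP production by PI4K2A was quantified luminescently after 1 h at ambient temperature; 100 microM adenosine served as plate-quality control.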
Of the large screens only hits and unclear results are named; the others gave an inactive call. Unless noted, no stated cut-off is given here; in the data, active means activity change below about -65%; inconclusive means mostly about -30% to -63%; inactive means weaker than that.

O=C(Nc1nc(-c2ccccn2)cs1)c1cc2ccccc2o1	Six1-Eya2 blk -77, CtBP-E1A blk -68
CCOC(=O)c1nc2sc3c(c2c(=O)[nH]1)CCCC3	none
CCOc1cc([N+](=O)[O-])cc(/C=C2/NC(=O)N(Cc3ccccc3F)C2=O)c1O	PI5P4K alpha inh -77
O=C(COC(=O)c1cccnc1Cl)c1ccccc1	PI4K2A inh -71 (no result: PI5P4K alpha inh)
O=C(CSC(=S)N1CCCC1)N/N=C/c1c(O)[nH]c(=S)[nH]c1=O	PI5P4K alpha inh -51.1, Six1-Eya2 blk -90.5, CtBP-E1A blk -92.9
COc1ccc(CCNC(=O)c2cnc(C)cn2)cc1	none
CC(Cc1ccc(O)c(O)c1)C(C)Cc1ccc(O)c(O)c1 (configuration not stated)	PI5P4K alpha inh -82
Cc1nc2ccccc2c(=O)n1NC(=O)Cc1ccc(Br)cc1	pAkt inh -81% (no result: PI5P4K alpha inh)
CC(=O)c1ccc(NC(=O)COC(=O)CCc2ccc(S(=O)(=O)N3CCOCC3)cc2)cc1	none
Cc1ccc(C(=O)CCC(=O)Nc2ccccc2F)cc1	none
Cc1nn2c(-c3cccc(NC(=O)c4ccco4)c3)nnc2c2ccccc12	Six1-Eya2 blk -69, CtBP-E1A blk -88
O[C@@H]([C@H](O)[C@H](O)CBr)[C@H](O)CBr	PI5P4K alpha inh -62
Cc1nn2c(=S)[nH]nc2[nH]c1=O	PI5P4K alpha inh -53
Cc1cc(/C=C2/C(=O)NN(c3ccccc3)C2=O)c(C)n1-c1cccc(O)c1	PI5P4K alpha inh -56
CCOC(=O)C1CCN(C(=O)c2oc3ccc(S(=O)(=O)N4CC(C)CC(C)C4)cc3c2C)CC1 (configuration not stated)	pAkt inh -82% (no result: PI5P4K alpha inh)
CCc1ccc(C(=O)CSc2n[nH]c(C)n2)cc1	PI5P4K alpha inh -57
COC(=O)c1ccc(Cn2cc(C(F)(F)F)ccc2=O)cc1	none
Cc1nonc1C(=O)N/N=C/c1ccc(O)c(O)c1	PI4K2A inh -62
S=c1[nH]nc(NCCCN2CCOCC2)s1	PI5P4K alpha inh -69.2
O=C1NC(=O)/C(=C/c2cccc3ccccc23)S1	none
COc1ccc(C(=O)Oc2cccc3cccnc23)cc1[N+](=O)[O-]	Six1-Eya2 blk -88, CtBP-E1A blk -72
Cc1ccc(N(C(=O)CS(=O)CC(=O)Nc2ccc(F)cc2)C(C(=O)NC2CCCCC2)c2ccco2)cc1 (configuration not stated)	none
CC(=O)Nc1ccc(S(=O)(=O)NNC(=O)C(=O)NNc2ccccn2)cc1	Six1-Eya2 blk inconclusive (no result: CtBP-E1A blk)
CC(=O)c1ccc(NC(=O)c2ccc3nc(-c4ccco4)c(-c4ccco4)nc3c2)cc1	PI5P4K alpha inh -110, Six1-Eya2 blk inconclusive, PI4K2A inh -56
CCn1c(SCc2ccc(C(=O)Nc3nccs3)cc2)nnc1-c1ccc(N)cc1	Six1-Eya2 blk inconclusive, CtBP-E1A blk inconclusive
CCOc1ccc(-c2nonc2NC(=O)c2oc3cc(C)ccc3c2C)cc1	none (no result: PI5P4K alpha inh, Six1-Eya2 blk, CtBP-E1A blk, pAkt inh)
O=S1(=O)C=C(Sc2nc3ccccc3s2)c2ccccc21	pAkt inh -107.8%
CC(=O)NC(c1cccs1)c1cc(F)c2cccnc2c1O (configuration not stated)	none (no result: PI5P4K alpha inh, Six1-Eya2 blk, CtBP-E1A blk, pAkt inh)
COc1ccc(C2c3c(-c4c(C)cc(C)cc4O)n[nH]c3C(=O)N2Cc2ccco2)cc1 (configuration not stated)	none (no result: PI5P4K alpha inh, Six1-Eya2 blk, CtBP-E1A blk, pAkt inh)
COc1ccc(-c2nc3ccccc3[nH]2)cc1	none (no result: PI5P4K alpha inh)
O=C(Nc1ccc(N2CCOCC2)cc1)c1ccc2nc(-c3ccco3)c(-c3ccco3)nc2c1	none (no result: PI5P4K alpha inh)
Cc1nnc(N2CCN(c3ccccc3)CC2)[nH]c1=O	PI5P4K alpha inh -54.9
O=C1Nc2ccccc2N(O)N1c1cc(-c2ccccc2Cl)no1	pAkt inh -109.9%
CC(C)COC(=O)c1cccc2c1-c1ccccc1/C2=N\O	none
Cc1cc(/C=C2/C(=N)N3C(=NC2=O)SN=C3S(C)(=O)=O)c(C)n1-c1ccc(F)cc1	PI5P4K alpha inh -64 (no result: CtBP-E1A blk)
COc1ccc(N/C=C/c2nc(SC)nnc2C)cc1	Six1-Eya2 blk -72, CtBP-E1A blk -85
CN1CCN(S(=O)(=O)c2cccc(C(=O)NCCC3=CCCCC3)c2)CC1	none
Cc1ccsc1/C=C1\CCc2ccccc2C1=O	PI5P4K alpha inh inconclusive, PI4K2A inh -75
COc1ccc(CCn2c(C)c(C(C)=O)c(C(C)=O)c2C)cc1OC	none
CCCc1[nH]nc2c1C1(C(=O)N(CC)c3ccccc31)C(C#N)=C(N)O2 (configuration not stated)	pAkt inh -110% (no result: PI5P4K alpha inh)
Cc1cccn2c(Nc3ccccc3)c(-c3ccccn3)nc12	none
Oc1cc2c(cc1CN1CCc3ccccc3C1)OCO2	none
COc1ccc(/C=C/c2nc3ccccc3n2C)cc1	PI5P4K alpha inh -62, PI4K2A inh -88
Cc1nc2cc(NC(=O)N3CCN(c4ccccn4)CC3)ccc2o1	none (no result: PI5P4K alpha inh)
C[C@H]1[C@H](NC(=O)/C(=N\OC(C)(C)C(=O)O)c2csc(N)n2)C(=O)N1S(=O)(=O)O	none (no result: PI5P4K alpha inh, Six1-Eya2 blk, CtBP-E1A blk, pAkt inh)
O=C(O)c1ccc2c(c1)C(=O)N(Cc1ccco1)C2=O	PI5P4K alpha inh -69.3
Cn1nc(C(=O)NCc2ccccc2)c2ccccc2c1=O	none
O=C(COC(=O)c1cccnc1Cl)c1ccc(F)cc1	none
COc1ccc(CNC(=O)CCNC(=O)N2CCn3c2nc2ccccc23)cc1	none
CCC(C)(C)NC(=O)COc1ccc(C(=O)c2ccccc2)cc1	none
COc1cc(/C=C2\SC(=S)N(NS(=O)(=O)c3ccc(C)cc3)C2=O)cc(OC)c1OC	none
CCCCNC(=O)C[C@@H]1C[C@@]2(C(=O)OC)CCCCC=C2N(Cc2ccc(Cl)cc2Cl)C1=O	none
O=C(/C=C/c1ccco1)c1ccc(NC(=O)C23CC4CC(CC(C4)C2)C3)cc1	PI5P4K alpha inh -77
Cc1cc(C)c(NC(=O)C(C)n2c(=O)c(C(F)(F)F)nc3ccccc32)c(C)c1 (configuration not stated)	none (no result: PI5P4K alpha inh, Six1-Eya2 blk, CtBP-E1A blk, pAkt inh)
COc1ccc(/C=C/C(=O)NC(=S)NCCc2ccc(OC)c(OC)c2)cc1	none (no result: PI5P4K alpha inh, pAkt inh)
C/C(=N/NC(=O)c1ccc(C(C)(C)C)cc1)c1ccccn1	Six1-Eya2 blk -88
COc1cc2[nH]c(=S)nc(NCC3CCCO3)c2cc1OC (configuration not stated)	Six1-Eya2 blk -90.0, CtBP-E1A blk -86.9
Cc1c2ccccc2nc2c(F)c(N(C)C)c(F)c(F)c12	none
CC1=C(O)C(=O)C(C2=C(O)C(=O)C(C)=C(O)C2=O)=C(O)C1=O	PI5P4K alpha inh inconclusive, Six1-Eya2 blk -91.8, CtBP-E1A blk -84.7
CN(C)c1ccc(N=Nc2ccccc2C(=O)OCC(=O)N(C)C2CCCCC2)cc1	none
O=C(NCc1ccccc1)c1ccc2nc(-c3ccco3)c(-c3ccco3)nc2c1	PI5P4K alpha inh inconclusive, Six1-Eya2 blk inconclusive, PI4K2A inh -66
